# Test results from PubChem BioAssay.
# Calls of active or inactive are those of the source. Unless noted, no rule for the calls is given here.
# Assays:
# [1] = compounds binding Alexa647 anti-His antibody – biochemical, small-molecule microarray, 635 nm fluorescence, artefact control for SMM control protein annotation, primary screen (AID 1128); conditions: higher = more signal;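 also: score merges feature fluorescence with signal-to-noise for each printed compound spot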
# [2] = test system: Human papillomavirus type 1a E7 protein (residues 1-88); test: HPV1a E7 small-molecule binders, primary screen, biochemical, small-molecule microarray, residues 1-88, 635 nm (AID 1129); conditions: small-molecule microarray binding, fluorescence 635 nm; higher = more signal
# [3] = target: Focal adhesion kinase 1 (Homo sapiens) (UniProt Q05397); test: PTK2 protein binding on printed compound slides – biochemical, small-molecule microarray, 635/667 nm fluorescence, BSA, DTT, primary screen (AID 1130); conditions: 635 nm fluorescence, higher = more signal;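 also: composite of spot emission at 667 nm and signal to noise over triplicate slides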
# [4] = test system: Fibrinogen (Alexa647-labelled); test: Alexa647-fibrinogen binding to printed small molecules – biochemical, small-molecule microarray, 635/667 nm fluorescence, artefact control for SMM control-protein annotation, profiling panel (AID 1131); conditions: fibrinogen-A647 binding fluorescence, higher = more signal;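 also: z-score merges 667 nm fluorescence with per-spot signal-to-noise over triplicate slides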
# [5] = target: Follistatin (Homo sapiens) (UniProt P19883); test: FST protein binding to printed compounds – biochemical, small-molecule microarray, 635/667 nm fluorescence, primary screen (AID 1132); conditions: 635 nm fluorescence, higher = more signal
# [6] = target: Fibroblast growth factor 2 (Homo sapiens) (UniProt P09038); test: basic fibroblast growth factor binding to printed compounds – biochemical, small-molecule microarray, 635/667 nm fluorescence, primary screen (AID 1133); conditions: FGF2, fluorescence 635/667, higher = more signal
# [7] = JC-1 mitochondrial potential readout, lung cancer cells – cell-based, A549, JC-1 fluorescence, basal, 24 h, 100 nL, profiling panel (AID 1138); conditions: higher = more signal;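 also: A549 lung adenocarcinoma cells under basal conditions with no added stimulus; test concentration not given here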
# Lefty1 = Lefty1 protein binding to printed compounds – biochemical, small-molecule microarray, 635/667 nm fluorescence, primary screen (AID 1139); conditions: fluorescence 635/667, higher = more signal
# [8] = test system: wheat germ agglutinin (Triticum aestivum), Alexa647-labelled; test: Alexa647-WGA lectin binding to printed small molecules – biochemical, small-molecule microarray, 635/667 nm fluorescence, artefact control for SMM control-protein annotation, profiling panel (AID 1140); conditions: WGA-A647 binding, 635 nm fluorescence, higher = more signal;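 also: score merges 667 nm feature emission with signal to noise over triplicate slides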
# [9] = target: Luciferin 4-monooxygenase (Photinus pyralis) (UniProt P08659); test: inhibition of purified Photinus pyralis luciferase – biochemical, luminescence, purified enzyme, 2006 set, primary screen (AID 1141); conditions: purified firefly luciferase, SteadyGlo luminescence, 30 min; higher = more signal, called active from +8 up or from −8 down;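 also: cell-free assay with purified firefly luciferase at 100 ng per well in PBS; test concentration not given here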
# [10] = test system: Wnt5a (protein binding on small-molecule microarray); test: small molecules binding Wnt5a protein – biophysical, small-molecule microarray, 635/667 nm fluorescence, primary screen (AID 1142); conditions: 635 nm fluorescence, higher = more signal;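 also: fluorescence read at 667 nm with signal to noise per printed feature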
# [11] = ATP-based viability of Huh7 replicon cells – cell-based, CellTiter-Glo luminescence, basal, 48 h, cytotoxicity control for HCV replication inhibitor project, primary screen (AID 1143); conditions: higher = more signal, called active from +8 up or from −8 down;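 also: Huh7 hepatoma cells carrying a hepatitis C replication reporter with no stimulus; test concentration not given here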
# [12] = Pseudomonas biofilm growth suppression – PAO1 strain, BacTiter-Glo luminescence, LB-PBS, primary screen (AID 1144); conditions: P. aeruginosa PAO1 biofilm, 12 h, higher = more signal
# [13] = basal CRE-LacZ reporter activity in PC12 – cell-based, unstimulated, primary screen (AID 1145); conditions: no forskolin, luminescence, 4.5 h, higher = more signal, called active from +8 up or from −8 down
# [14] = forskolin-driven CRE-LacZ activity in PC12 – cell-based, CRE-LacZ reporter, forskolin-stimulated, primary screen (AID 1146); conditions: luminescence, 4.5 h, higher = more signal, called active from +8 up or from −8 down;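 also: PC12 cells with 6xCRE LacZ reporter stimulated by forskolin 10 µM; beta-galactosidase reporter signal reflecting CREB driven transcription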
# [15] = target: Streptavidin (Streptomyces avidinii) (UniProt P22629); test: compounds binding control protein streptavidin – biophysical, small-molecule microarray, 635/667 nm fluorescence, artefact control for SMM compound annotation, primary screen (AID 1147); conditions: higher = more signal;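 also: signal reflects streptavidin binding to arrayed compounds as a control protein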
# [16] = probe aInhba binding on compound microarray – biochemical, small-molecule microarray, 635/667 nm fluorescence, primary screen (AID 1148); conditions: higher = more signal;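 also: score merges 667nm spot fluorescence with signal-to-noise for antibody binding to printed compounds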
# Torsin-1A (Homo sapiens) [17] = target: Torsin-1A (Homo sapiens) (UniProt O14656); test: TOR1A wild-type binding on microarray – cell lysate, small-molecule microarray, lysate, 635/667 nm, primary screen (AID 1149); conditions: COS7 hTOR1A-WT lysate, 635 nm fluorescence, higher = more signal
# Torsin-1A (Homo sapiens) [18] = target: Torsin-1A (Homo sapiens) (UniProt O14656); test: torsin A mutant lysate binding on microarrays – cell lysate, small-molecule microarray, COS7 lysate, 635/667 nm fluorescence, primary screen (AID 1150); conditions: COS7 hTOR1A mutant lysate, 635 nm fluorescence, higher = more signal;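 also: score pools 667 nm emission and signal to noise measuring lysate protein binding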
# [19] = test system: Sonic hedgehog protein (Shh); test: Sonic hedgehog microarray binding compounds – biochemical, small-molecule microarray, 635/667 nm fluorescence, primary screen (AID 1151); conditions: 635 nm fluorescence, higher = more signal;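 also: Shh protein binding to compounds spotted on small-molecule microarray slides; score combines spot fluorescence intensity with signal-to-noise across triplicate slides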
# Chain of Torsin-1A (Homo sapiens) (O14656 whole entry, looked up): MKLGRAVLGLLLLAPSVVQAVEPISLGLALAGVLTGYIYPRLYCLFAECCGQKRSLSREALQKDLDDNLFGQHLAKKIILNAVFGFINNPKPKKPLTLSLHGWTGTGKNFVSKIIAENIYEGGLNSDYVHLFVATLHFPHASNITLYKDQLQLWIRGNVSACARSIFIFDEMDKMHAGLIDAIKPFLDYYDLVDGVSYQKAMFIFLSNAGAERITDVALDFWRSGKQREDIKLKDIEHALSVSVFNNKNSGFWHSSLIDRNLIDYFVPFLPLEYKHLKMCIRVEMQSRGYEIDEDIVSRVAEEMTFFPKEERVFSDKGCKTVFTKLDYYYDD
# Chain of Streptavidin (Streptomyces avidinii) (P22629 whole entry, looked up): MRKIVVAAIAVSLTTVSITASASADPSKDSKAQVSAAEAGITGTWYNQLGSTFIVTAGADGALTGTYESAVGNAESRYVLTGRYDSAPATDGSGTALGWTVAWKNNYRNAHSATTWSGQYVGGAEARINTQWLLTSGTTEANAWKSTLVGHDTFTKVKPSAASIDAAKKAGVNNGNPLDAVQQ
# Chain of Focal adhesion kinase 1 (Homo sapiens) (Q05397 whole entry, looked up): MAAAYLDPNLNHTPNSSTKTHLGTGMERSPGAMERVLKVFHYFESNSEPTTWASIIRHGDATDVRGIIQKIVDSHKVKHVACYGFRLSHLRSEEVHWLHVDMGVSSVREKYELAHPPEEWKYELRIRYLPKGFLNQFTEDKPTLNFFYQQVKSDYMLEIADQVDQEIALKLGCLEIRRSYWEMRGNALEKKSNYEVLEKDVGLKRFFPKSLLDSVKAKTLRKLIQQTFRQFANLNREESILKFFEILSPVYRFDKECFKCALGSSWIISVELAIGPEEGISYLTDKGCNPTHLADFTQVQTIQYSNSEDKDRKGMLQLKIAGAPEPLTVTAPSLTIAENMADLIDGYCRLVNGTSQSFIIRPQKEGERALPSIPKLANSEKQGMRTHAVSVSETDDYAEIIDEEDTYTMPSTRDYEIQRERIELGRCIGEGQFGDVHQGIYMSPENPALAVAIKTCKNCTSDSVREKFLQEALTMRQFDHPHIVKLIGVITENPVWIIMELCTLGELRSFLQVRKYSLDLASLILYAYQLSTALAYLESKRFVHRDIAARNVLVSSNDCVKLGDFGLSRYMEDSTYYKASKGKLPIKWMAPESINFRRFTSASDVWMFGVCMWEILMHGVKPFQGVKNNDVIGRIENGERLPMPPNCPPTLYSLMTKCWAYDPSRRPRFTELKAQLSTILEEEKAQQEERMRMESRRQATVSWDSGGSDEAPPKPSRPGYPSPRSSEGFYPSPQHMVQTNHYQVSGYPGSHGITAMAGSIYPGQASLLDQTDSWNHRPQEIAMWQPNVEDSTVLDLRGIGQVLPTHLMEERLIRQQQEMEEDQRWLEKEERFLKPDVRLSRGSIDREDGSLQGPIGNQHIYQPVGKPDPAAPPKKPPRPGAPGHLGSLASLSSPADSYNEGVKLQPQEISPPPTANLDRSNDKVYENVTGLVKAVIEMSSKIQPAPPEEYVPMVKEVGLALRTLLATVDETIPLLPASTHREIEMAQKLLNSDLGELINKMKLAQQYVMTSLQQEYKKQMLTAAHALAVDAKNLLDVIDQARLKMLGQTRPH
# Chain of Fibroblast growth factor 2 (Homo sapiens) (P09038 whole entry, looked up): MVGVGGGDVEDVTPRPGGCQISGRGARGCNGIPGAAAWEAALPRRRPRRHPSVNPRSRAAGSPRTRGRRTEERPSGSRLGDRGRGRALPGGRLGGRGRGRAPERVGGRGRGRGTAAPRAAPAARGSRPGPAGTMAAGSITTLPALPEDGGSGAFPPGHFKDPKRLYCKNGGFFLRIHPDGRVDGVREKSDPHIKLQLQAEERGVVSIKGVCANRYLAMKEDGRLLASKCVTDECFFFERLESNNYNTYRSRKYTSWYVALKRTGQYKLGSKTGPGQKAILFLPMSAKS
# Chain of Follistatin (Homo sapiens) (P19883 whole entry, looked up): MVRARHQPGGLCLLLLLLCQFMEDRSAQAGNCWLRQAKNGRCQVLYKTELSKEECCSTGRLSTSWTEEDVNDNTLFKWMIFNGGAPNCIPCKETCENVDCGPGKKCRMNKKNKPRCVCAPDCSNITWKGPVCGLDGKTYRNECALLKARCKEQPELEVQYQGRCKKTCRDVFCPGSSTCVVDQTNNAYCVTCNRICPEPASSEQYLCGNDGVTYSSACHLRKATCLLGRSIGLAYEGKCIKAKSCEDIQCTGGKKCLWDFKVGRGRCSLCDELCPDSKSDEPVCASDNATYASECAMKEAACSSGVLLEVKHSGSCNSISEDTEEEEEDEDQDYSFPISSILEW
# Chain of Luciferin 4-monooxygenase (Photinus pyralis) (P08659 whole entry, looked up): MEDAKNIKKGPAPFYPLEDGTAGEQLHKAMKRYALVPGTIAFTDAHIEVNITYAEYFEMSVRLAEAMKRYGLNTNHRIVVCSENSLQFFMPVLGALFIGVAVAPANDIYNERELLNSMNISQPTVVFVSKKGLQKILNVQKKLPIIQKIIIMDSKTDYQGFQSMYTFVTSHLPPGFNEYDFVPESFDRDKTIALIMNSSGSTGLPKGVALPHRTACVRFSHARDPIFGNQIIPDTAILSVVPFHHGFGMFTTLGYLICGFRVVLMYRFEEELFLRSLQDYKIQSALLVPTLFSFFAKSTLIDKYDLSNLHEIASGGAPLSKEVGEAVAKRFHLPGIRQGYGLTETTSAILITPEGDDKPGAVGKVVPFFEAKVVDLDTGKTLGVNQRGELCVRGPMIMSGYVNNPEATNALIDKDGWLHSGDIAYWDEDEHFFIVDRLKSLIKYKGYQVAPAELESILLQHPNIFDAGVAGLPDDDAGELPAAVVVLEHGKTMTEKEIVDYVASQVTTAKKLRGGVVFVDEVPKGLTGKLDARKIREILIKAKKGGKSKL
Structure (SMILES),composite z-score [1],composite z-score [2],composite z-score [3],composite z-score [4],composite z-score [5],composite z-score [6],z-score [7],composite z-score (Lefty1),composite z-score [8],z-score [9],composite z-score [10],z-score [11],z-score [12],z-score [13],z-score [14],composite z-score [15],composite z-score [16],composite z-score (Torsin-1A (Homo sapiens) [17]),composite z-score (Torsin-1A (Homo sapiens) [18]),composite z-score [19]
CC(C)[Si](C#C[Si](C(C)C)(C(C)C)C(C)C)(O[C@H](c1ccccc1)c1cn(Cc2ccccc2)nn1)C(C)C,0.259,0.733,0.23,0.436,0.532,0.2,0.238,0.635,0.212,0.87 (inactive),-0.0366,-0.071 (inactive),-1.32 (inactive),-0.752 (inactive),-0.166 (inactive),0.652,-0.016,0.412,0.107,0.558
COC(=O)[C@@H]1N=C(c2ccc(OCCCO)cc2)O[C@@H]1c1ccccc1,1.33,-0.314,-0.137,-0.887,-1.36,-0.837,0.135,-0.447,-0.0306,-13.4 (active),-0.508,-1.64 (inactive),-1.06 (inactive),-0.594 (inactive),-1.38 (inactive),-0.913,-0.0762,1.01,0.695,-0.703
C=CCC(OC(C)=O)[C@@H]1[C@@H](N(Cc2cc3ccccc3o2)C(=O)Cc2ccc(F)cc2)c2cc(OCCCO)ccc2N1C(=O)Cc1ccc2ccccc2c1 (stereo not given in full),-0.748,-0.682,-0.308,0.397,0.0648,-0.408,1.75,-0.0725,-0.286,-0.826 (inactive),-0.314,-0.327 (inactive),-0.467 (inactive),2.08 (inactive),0.926 (inactive),0.655,-0.0963,-1.16,-0.337,0.0162
COc1ccc(CCNC(=O)[C@@]2(Sc3ccc(C)cc3)CC(=O)N(Cc3ccccc3C(F)(F)F)[C@@H]2c2ccc(CO)cc2I)cc1,2.42,0.0953,-0.326,0.685,-0.706,-0.512,1.56,-1.63,0.827,-0.555 (inactive),-0.0049,-1.53 (inactive),1.02 (inactive),0.362 (inactive),2.7 (inactive),-0.975,0.0714,-1.13,-0.702,-0.649
CCOC(=O)C1=CC[C@@H](c2ccccc2)N(S(=O)(=O)c2ccc(C)cc2)[C@H]1c1ccccc1,0.271,1.17,0.428,0.915,-0.0842,-0.486,2.45,-0.381,0.991,1.16 (inactive),0.144,-3.01 (inactive),1.29 (inactive),-0.0228 (inactive),1.31 (inactive),1.46,0.115,0.345,0.626,-0.627
COc1cc2c(cc1O)C(C1CC1)N(C)CC2 (stereo not given),-1.19,-2.06,-0.532,-1.18,-1.09,-0.716,1.32,-1.59,-0.413,-0.872 (inactive),-0.201,-0.426 (inactive),0.991 (inactive),0.479 (inactive),-1.44 (inactive),-0.991,-0.203,-0.829,-1.04,-0.314
CCCCCN1CC=CC23O[C@@H]4/C=C\CCC(C)OC(=O)C4[C@H]2C(=O)N(C(CO)C(C)C)[C@@H]3C1=O (stereo not given in full),1.03,-0.46,1.94,-1.41,0.032,-0.318,-0.87,0.287,1.41,0.551 (inactive),-0.236,0.209 (inactive),-1.34 (inactive),-1.58 (inactive),-0.601 (inactive),-0.282,-0.101,-1.36,-0.303,0.866
NC(=O)NCC#Cc1ccc2c(c1)[C@]1(C(=O)N2)[C@H](c2ccccc2OCCO)N2[C@H](c3ccccc3)[C@H](c3ccccc3)OC(=O)[C@H]2[C@@H]1C(=O)O,-0.241,-0.464,-0.178,0.277,0.728,0.387,-0.545,0.477,0.225,-0.521 (inactive),-0.163,-1.22 (inactive),-1.19 (inactive),0.595 (inactive),1.36 (inactive),0.333,0.121,-0.689,0.28,0.028
C=CC[C@@H](OC(=O)Nc1ccc(SC)cc1)c1ccc(O)c(F)c1,2.11,0.57,0.274,0.221,1.06,1.11,-1.12,0.394,0.904,-3.58 (inactive),0.175,-0.77 (inactive),-1.57 (inactive),9.49 (active),3.13 (inactive),-0.192,-0.0468,0.26,0.163,1.87
C=C(C(=O)CC[C@H](OC(=O)c1ccccc1-c1ccccc1C(=O)O)c1cccc(OCCO)c1)C(C)C,0.0001,-0.399,0.0444,0.0591,0.319,0.85,-0.697,0.485,0.36,-0.373 (inactive),-0.103,-0.208 (inactive),-0.125 (inactive),0.102 (inactive),3.19 (inactive),-0.186,-0.0719,-0.492,-0.0541,0.432
COCC(=C=CC[C@H](O)c1ccccc1OCCO)C[C@H](O)c1ccccn1,0.247,0.128,-0.17,-0.473,1.02,0.262,1.5,0.426,-0.0118,-1.02 (inactive),0.0611,-0.0701 (inactive),-0.214 (inactive),1.04 (inactive),0.126 (inactive),-0.303,-0.154,-0.556,0.71,0.43
